Experimental findings from PubChem BioAssay AID493232 (The Scripps Research Institute Molecular Screening Center, 2011) are described below.

About 860 (48%) of roughly 1,800 compounds were called active. So high a share suggests a set chosen from earlier hits. Not all results are given here. A number with no mark means an inactive call. Cut-off read from the data, not from the text of the source: active = inhibition above about 17%; inactive = the rest.

As usually defined, the inhibition is the relative decrease from the control value, in per cent.

This assay can be described thus: signal inhibition in parental CHO-K1 cells, counter-screen for OX1R antagonist project, cell-based, HTRF (AID 493232).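 Note: 0% = agonist challenge with vehicle and 100% = vehicle alone without agonist.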 The settings on record: HTRF counterscreen, at 6.6 µM, stronger effect = higher value. On the technique in general: The purpose of a counterscreen is to sort out artefacts and off-target activity.
For the compound `NS(=O)(=O)c1ccc(CCNC(=O)c2ccc([N+](=O)[O-])cc2[N+](=O)[O-])cc1`, the inhibition is 76.4% (active).
Then `O=C(N/N=C/c1c(Cl)[nH]c2ccccc12)c1sc2ccccc2c1Cl`, with 16%; and `Cc1cc(-c2ccc(C)c(S(=O)(=O)NC(C)Cc3ccco3)c2)on1` (stereo not given), with -2.9%; and `COC(=O)c1sccc1NC(=O)CSc1ccccc1NS(=O)(=O)c1cc(Cl)ccc1Cl`, with 12.9%.
Next, `CCn1c(C)nc2c1C(=O)c1ccccc1C2=O`: 97.1% (active); `CCn1c(=N)c(C(=O)NCCCOC)cc2c(=O)n3cccc(C)c3nc21`: 83.9% (active).
Next, `Cc1ccccc1S(=O)(=O)N1[C@@H](c2cccc(Cl)c2)C(C(=O)O)=CC[C@H]1c1ccc(Cl)cc1`: 12.8%.
Regarding `N#Cc1nc(-c2cccc3ccccc23)oc1N`, the inhibition was -17.8%.
Regarding `COCCCNC(=S)NC(=O)c1ccc([N+](=O)[O-])cc1`, the inhibition was 29.9% (active).
In the case of `COc1ccc(N(C)C(=O)CCS(=O)(=O)c2cccc3nsnc23)cc1`, the inhibition is 56% (active).
Next, `Cc1cc(C)cc(NC(=O)C2CCCN2S(=O)(=O)c2cccc3cccnc23)c1` (stereo not given): -5.63%; `COc1cccc(N=c2oc3c(C)ncc(CO)c3cc2C(N)=O)c1`: 51.5% (active).
Then `C[n+]1ccccc1C1CCCC/C1=N\Nc1ccc([N+](=O)[O-])cc1[N+](=O)[O-]` (stereo not given), with 9.46%.
Next, `Nc1nc(-c2sc3nc4c(cc3c2N)CCCC4)nc(N2CCOCC2)n1`: 16.2%; `Cc1cccn2c(=O)c3cc(C#N)c(=NC(=O)c4cccnc4)n(CC4CCCO4)c3nc12` (stereo not given): 46.1% (active); `COc1ccc(N2CC(C(=O)NCCN3C(=O)S/C(=C\c4cccnc4)C3=O)CC2=O)c(OC)c1` (stereo not given): 56.9% (active).
Consider `COc1cc2ccccc2cc1C(=O)Nc1ccc(N2CCOCC2)cc1`, for which the inhibition was 16.2%.
Next, `CC(=O)Oc1ccc(C(C)=O)c2c1OCCO2`: 0.1%; `O=C(NC(Cc1c[nH]c2ccccc12)C(=O)N/N=C/c1ccc(Br)cc1)c1cccs1` (stereo not given): 3.77%; `CN1CCN(/N=C/c2ccc(-c3ccc([N+](=O)[O-])cc3)o2)CC1`: 34% (active).
Then `O=C(NCc1ccco1)C1CCCN(S(=O)(=O)c2cccc3nonc23)C1` (stereo not given), with 19.7% (active); and `O=C(Nc1nnc(-c2ccccc2)o1)c1cc(-c2cccs2)nc2ccccc12`, with -1.4%; and `COc1ccc2oc(=O)c(C(=O)NCc3ccccn3)cc2c1`, with 47.5% (active).
Next, `Cn1c(N)c(C(=O)COC(=O)c2ccc3ccccc3c2)c(=O)n(C)c1=O`: 9.11%.
In the case of `CCOc1ccc(NC(=O)CCS(=O)(=O)c2cccc3nsnc23)cc1`, the inhibition was 35.3% (active).
